Our source for the growth values is PubChem BioAssay (NCI).

About 83,000 compounds went through this panel and 20% of them were active in at least one assay; those are over-represented in the sample as a whole.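 Results are percent growth after 48 hours of single-concentration exposure. 100 means growth as in untreated cells, lower positive values show inhibition; negative values down to -100 show cell death.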 A number with no mark means an inactive call. Calls of active or inactive are those of the source. Rule for the calls: active = growth percent below 10; inactive = the rest.

Experiment in all cases: NCI-60 one-dose screen, 48 h (100 = growth as untreated, 0 = no growth, -100 = all killed)
What all share (settings): 10 µM unless noted

Test [1] concerns T-47D breast.
In test [2] the test system is BT-549 breast.
Test [3] deals with MDA-MB-435 melanoma.
Test [4] has as its system SW-620 colon.
For test [5], the system named is MCF7 breast.
In test [6] the test system is HCT-116 colon.
Test [7] has as its system HCC-2998 colon.
The test system of test [8] is KM12 colon.

As to `COc1cc(OC)c2c(c1Cl)O[C@]1(C2=O)C(OCc2ccccc2)=CC(=O)C[C@H]1C`, the growth in test [1] was 8.09% (active); in test [2] it was 24.2%; in test [3], -44.5% (active); in test [4], 19.8%; in test [5], 12.7%; in test [6], 7.75% (active). Besides, the growth in test [7] was -5.11% (active); in test [8], 7.93% (active).
For `O=C(/C=C/c1ccc(C(F)(F)F)cc1)c1ccc(Nc2nc(NCCO)nc(NCCO)n2)cc1`, the growth in test [1] was 37.2%; in test [2], 21.3%; in test [3] it was 92.8%; in test [4], 1.28% (active); in test [5], 13.1%; in test [6] it was -25.4% (active). Also, the growth is 97.4% in test [7] and 19% in test [8].
Turning to `CCN1CC2=C(Nc3nc(SC)[nH]c(=O)c3C2c2cc(OC)c(OC)c(OC)c2)/C(=C/c2cc(OC)c(OC)c(OC)c2)C1` (stereo not given), the growth was 97.5% in test [1]; 102% in test [2]; 93.5% in test [3]; 102% in test [4]; 86.2% in test [5]; 92.6% in test [6]. The growth is 102% in test [7] and 97.5% in test [8].
On to `CC(=O)Nc1c(Cl)cc2c(c1Cl)Cc1ccccc1-2`, for which the growth in test [1] was 89.5%; in test [2], 98.8%; in test [3] it was 122%; in test [4], 103%; in test [5] it was 91.1%; in test [6], 99.1%. Besides, the growth was 107% in test [7] and 97.2% in test [8].
In the case of `CCN(Cc1cccc(S(=O)(=O)[O-])c1)c1ccc(C(=C2C=CC(=[N+](CC)Cc3cccc(S(=O)(=O)O)c3)C=C2)c2ccccc2S(=O)(=O)O)cc1`, the growth in test [1] is 90.3%; in test [2], 104%; in test [3], 94.2%; in test [4] it was 103%; in test [5], 90.2%; in test [6], 95.1%. For the same molecule, the growth was 97.8% in test [7] and 94.4% in test [8].
`CCOc1cc(/C=C/C(=O)CC(=O)/C=C/c2ccc(OC(=O)CNc3nc4ccc(OC)cc4s3)c(OCC)c2)ccc1OC(=O)CNc1nc2ccc(OC)cc2s1`: the growth in test [1] is 79.7%; in test [2], -1.58% (active); in test [3] it was -22.2% (active); in test [4], 17.9%; in test [5] it was 9.28% (active); in test [6], 4.31% (active). Moreover, the growth in test [7] is 39.6%; in test [8], 9.4% (active).
On to `COc1cccc(/C=N\NC(=O)c2ccncc2)c1O`, for which the growth was 28.2% in test [1]; 49.8% in test [2]; 83% in test [3]; 62.5% in test [4]; 26.5% in test [5]; 11.6% in test [6]. For the same molecule, the growth in test [7] is 57.2%; in test [8], 62.6%.
For `c1ccc(-c2n(Cc3ccc4ccccc4c3)cc[n+]2Cc2ccc3ccccc3c2)cc1`, the growth in test [1] is -0.722% (active); in test [2] it was -77.5% (active); in test [3] it was -73.2% (active); in test [4], -50.7% (active); in test [5], -65.8% (active); in test [6] it was -91.6% (active). In addition, the growth in test [7] is -59.9% (active); in test [8], -81.5% (active).
On to `Cc1c2oc3c(C)ccc(C(=O)OC(C)C4NC(=O)C(C(C)C)N(C)C(=O)CN(C)C(=O)C5CCCN5C(=O)C(C(C)C)NC4=O)c3nc-2c(C(=O)OC(C)C2NC(=O)C(C(C)C)N(C)C(=O)CN(C)C(=O)C3CCCN3C(=O)C(C(C)C)NC2=O)c(N)c1=O` (stereo not given), for which the growth was 5.74% (active) in test [1]; -38.1% (active) in test [2]; -71.1% (active) in test [3]; 3.76% (active) in test [4]; 5.55% (active) in test [5]; 7.39% (active) in test [6]. In addition, the growth in test [7] is -34.4% (active); in test [8] it was 0.674% (active).
As for `CCOc1cc(/C=C/C(=O)CC(=O)/C=C/c2ccc(OC(=O)CNCCN(CC)CC)c(OCC)c2)ccc1OC(=O)CNCCN(CC)CC`, the growth in test [1] is 36.9%; in test [2], -77.2% (active); in test [3], -21.6% (active); in test [4], -58.1% (active); in test [5], 7.36% (active); in test [6], -84.7% (active). In addition, the growth was -71.2% (active) in test [7] and -60.2% (active) in test [8].
For `CCCCCc1c(C)[nH]c(/C=C2\N=C(c3ccc[nH]3)C=C2Oc2ccccc2)c1C`, the growth in test [1] was -61.1% [100 µM] (active); in test [2], -97.1% [100 µM] (active); in test [3], -34.4% [100 µM] (active); in test [4], -54% [100 µM] (active); in test [5], -100% [100 µM] (active); in test [6] it was -4.84% [100 µM] (active). In addition, the growth in test [7] was -91.6% [100 µM] (active); in test [8], -81.7% [100 µM] (active).
For `CSc1nc(N)c2c(n1)N(C)C=NS2(=O)=O`, the growth is 97.2% in test [1]; 100% in test [2]; 111% in test [3]; 102% in test [4]; 102% in test [5]; 102% in test [6]. For the same molecule, the growth in test [7] was 107%; in test [8], 117%.
As for `CC(=O)Nc1cc(C(c2ccccc2)c2ccccc2)cc(C(c2ccccc2)c2ccccc2)c1C`, the growth in test [1] was 24.9%; in test [2], 55.5%; in test [3], 63.9%; in test [4] it was 52%; in test [5], 41.3%; in test [6], 8.02% (active). In addition, the growth in test [7] is 64.9%; in test [8], 50.5%.
Consider `O=C(COc1ccc(/C=C2\Oc3ccc4ccccc4c3C2=O)cc1)c1ccc([N+](=O)[O-])cc1`, for which the growth was 73.1% in test [1]; 9.91% (active) in test [2]; 104% in test [3]; 98.5% in test [4]; 15.6% in test [5]; 74.1% in test [6]. Also, the growth in test [7] was 95.5%; in test [8] it was 93.5%.
On to `O=C(COc1cccc(/C=C2\Oc3ccc4ccccc4c3C2=O)c1)c1ccc(Cl)cc1`, for which the growth in test [1] was 62.6%; in test [2], 3.5% (active); in test [3], 96.1%; in test [4] it was 36%; in test [5], 63.9%; in test [6] it was 41.7%. Moreover, the growth in test [7] was 87.5%; in test [8], 96.5%.
